High-throughput results deposited in PubChem BioAssay by several laboratories.
GC-B act: human GC-B receptor activators, primary screen, HEK293 GC-B cells, cGMP TR-FRET, EC30 CNP. Atrial natriuretic peptide receptor 2 (Homo sapiens), P20594. 0% at EC30 CNP, 100% saturating CNP. activation, % at 10 µM. 370,000 compounds, 0.11% hits;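 active means activation at 10 µM reaching about 35% in either raw or pattern-adjusted values, limit read from the data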
GC-A act: GC-A stimulated cGMP production enhancers – HEK293 GC-A cells, cGMP TR-FRET, EC30 ANP, primary screen; Atrial natriuretic peptide receptor 1 (Homo sapiens), P16066; 370,000 compounds, 0.14% hits; 0% at EC30 ANP, 100% saturating ANP; activation, % at 10 µM; in the data active means activation above about 40%
PLC-gamma1 inh: PLC-gamma1 enzyme inhibitors, primary screen, biochemical, fluorescence, purified enzyme | fluorogenic substrate | 370,000 compounds, 0.84% hits | inhibition, % at 12.2 µM | 1-phosphatidylinositol 4,5-bisphosphate phosphodiesterase gamma-1 (Homo sapiens), P19174 | AID 720700, 2013; in the data active means inhibition above about 9.5%
PLC-beta3 inh: human PLC-beta3 inhibitors, primary screen, biochemical, fluorescence. 370,000 compounds, 0.18% hits. Purified PLC-beta3, fluorogenic substrate. 1-phosphatidylinositol 4,5-bisphosphate phosphodiesterase beta-3 (Homo sapiens), Q01970. inhibition, % at 12.2 µM; in the data active means inhibition above about 11%
Rce1 inh: yeast Rce1p protease inhibitors, primary screen, biochemical, fluorescence, cell-free homogeneous; calls only; 290,000 compounds, 0.27% hits; yeast membranes, quenched prenylated peptide cleavage fluorescence; CAAX prenyl protease 2 (Saccharomyces cerevisiae (strain ATCC 204508 / S288c)), Q03530;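 active means fall in fluorescence gain of 50% or more versus controls, with final raw signal at or below 3038400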
M18AAP inhibitor: PfM18AAP inhibitors, malaria aminopeptidase, primary screen, biochemical, QFRET, recombinant enzyme; AID 1822, 2009; inhibition, % at 7.35 µM; H-Glu-NHMec fluorogenic cleavage; M18 aspartyl aminopeptidase (Plasmodium falciparum 3D7); 290,000 compounds, 1.2% hits;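 active means inhibition above the campaign mean inhibition over all tested compounds plus 3 SD, cut at about 28% in these data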
A number is an active result; - = inactive; . = no result shown; + = active, no number; ! = a repeat was not active. Shown are actives, neighbours in structure and some others; about 2.2% of the full set was active somewhere.

SMILES | GC-B act | GC-A act | PLC-gamma1 inh | PLC-beta3 inh | Rce1 inh | M18AAP inhibitor
O=[N+]([O-])c1nn(-c2ccc(Cl)cc2)n(O)c1=NCc1ccccc1Cl | - | 42.6 | - | - | - | -
CC1(C)Cc2c(sc3ncn4nc(CCC(=O)O)c(=O)nc4c23)CO1 | - | - | - | - | - | -
O=[N+]([O-])c1nn(-c2ccc(Cl)cc2)n(O)c1=NCc1ccncc1 | - | - | - | - | - | -
O=C(NC1CC1)c1sc2cc([N+](=O)[O-])ccc2c1Cl | - | - | - | - | - | -
CCCNC(=O)c1c(N)n(-c2cccc(OC)c2)c2nc3ccccc3nc12 | - | - | - | - | - | -
c1ccc(-n2c(SCc3cccc4ccccc34)nnc2-c2ccncc2)cc1 | - | - | - | - | . | .
Cc1ccc(NC(=O)Cc2ccc(OC(F)F)cc2)c(S(=O)(=O)N2CCOCC2)c1 | - | - | - | - | . | .
COc1cccc(C(C[N+](=O)[O-])c2c(C)[nH]n(-c3ccccc3)c2=O)c1 (stereo not given) | - | - | - | - | - | 39
O=C(NCc1ccco1)C1CCCN(S(=O)(=O)c2ccccc2F)C1 (stereo not given) | - | - | - | - | . | .
N#CCC(=O)N/N=C/c1ccc(OCc2ccccc2)cc1 | - | - | - | - | - | 30
O=C(O)CCC(=O)Nc1nc2nc(-c3ccccc3)cc(-c3ccccc3)n2n1 | - | - | - | - | + | -
NC(=O)N1N=C2/C(=C/c3ccccc3)CCCC2C1c1ccccc1 (stereo not given) | - | - | - | - | + | -
COc1cc([N+](=O)[O-])ccc1-c1ccc(/C=N/NC(=O)OC(C)(C)C)o1 | - | - | - | - | - | -
Cc1ccc(Cc2c(-c3ccco3)nc3c(C)cc(Br)cn23)cc1 | 49.7 | 49.0 | - | - | . | .
CCOC(=O)C1(Cc2ccccc2)CCN(Cc2ccnc3ccccc23)CC1 | - | - | - | - | . | .
COc1ccc(C)cc1NC(=O)CCC(=O)Nc1ccc2nc(N3CCN(C)CC3)cc(C)c2c1 | . | . | . | . | + | -
Cc1ccccc1CN1CCCCC(NC(=O)C2CCCCC2)C1=O (stereo not given) | - | - | - | - | . | .
COC(=O)Nc1ccc2c(c1)OCO2 | - | - | - | - | - | -
CCCCCCCCN1C(=O)[C@@H](CC(=O)NCCCN2CCCC2=O)C[C@@]2(C(=O)OC)C1=C[C@H](C(C)C)O[C@@H]2C1CC1 | - | - | - | - | . | .
C[C@H]1[C@H](NCc2cccnc2)CC[C@@]23CCCN2C(=O)CCC[C@@H]13 | - | - | - | - | . | .
Cc1cc(NC(=O)c2cccs2)ncc1NC(=O)c1cccc(F)c1 | - | - | - | - | - | -
Cc1ccc(-n2nc3c(=S)[nH]nc(C)c3c2C)cc1 | - | 40.9 | - | - | - | -
N#CCCN1CCN(C(=S)c2ccc(-c3cc(Cl)ccc3Cl)o2)CC1 | 96.7 | - | - | - | - | -
C[C@@H]1OCN(C)[C@H]2C[C@H]3c4[nH]c5cccc(-c6ccc7c(c6)OCO7)c5c4CCN3C[C@@H]12 | - | - | - | - | . | .
Nc1c(C(=O)NCCN2CCOCC2)c2nc3ccccc3nc2n1-c1cccc(F)c1 | - | - | - | - | + | -
SMILES | GC-B act | GC-A act | PLC-gamma1 inh | PLC-beta3 inh | Rce1 inh | M18AAP inhibitor
COc1cc(-c2nc3ccccn3c2/N=C/c2cccc(OC)c2O)ccc1O | - | - | - | - | + | -
COc1ccc(S(=O)(=O)Nc2ccccc2C)cc1 | - | - | - | - | - | -
CCOC(=O)c1cnc(Nc2nc3ccccc3o2)nc1CN1CCN(C)CC1 | - | - | - | - | . | 61
c1csc(-c2nc3nc4ccccc4nc3n2Cc2ccc3c(c2)OCO3)c1 | 38 | - | - | - | . | -
Nc1n[nH]c(=S)n1/N=C1/C(=O)Nc2ccccc21 | - | - | - | - | . | 31.7
Cc1cc(=O)oc2c3c(cc(OCC(=O)N4CCC(C(=O)O)CC4)c12)OC(C)(C)CC3 | - | - | - | - | + | -
CCOc1cccc(-c2c(C(=O)N/N=C/c3c(F)cccc3Cl)nnn2-c2nonc2N)c1 | - | - | - | - | + | -
COc1ccc2c(c1)N[C@@](CCNC=O)(c1[nH]c3ccccc3c1CCNC=O)C2=O | - | - | - | - | . | .
N#Cc1c(NC(=O)CSc2nc(N)cc(=O)[nH]2)sc2c1CCCCCC2 | - | - | - | - | - | -
COC(=O)[C@]12C[C@H](CC(=O)NCCc3ccccc3OC)C(=O)N(Cc3ccc4c(c3)OCO4)C1=C[C@H](C(C)C)O[C@@H]2C1CC1 | - | - | - | - | . | .
CN(c1ccc(O)cc1)c1nc(O)c(C2=c3ccccc3=NC2=O)s1 | - | 41 | - | - | - | .
O=C(CSc1nc2[nH]ncc2c(=O)n1-c1ccccc1)N1CCCCCC1 | . | . | . | . | - | 34
COC(=O)[C@]12C[C@H](CC(=O)NCc3ccc(OC)c(OC)c3)C(=O)N(Cc3ccco3)C1=C[C@H](C(C)(C)C)O[C@@H]2C | - | - | - | - | . | .
C=CCN(CC#Cc1ccccc1)CC1CC1 | - | - | - | - | . | .
CC(=O)c1sc(C(C)(C)C)cc1NC(=O)c1ccccc1C(=O)O | - | 47.5 | - | - | - | -
CCOC(=O)C(C(C)=O)c1c(Br)c(O)c(O)c2c(C(=O)c3ccc(C)cc3)coc12 (stereo not given) | - | - | - | - | - | 47.3
COC(=O)c1ccc2nc(-c3ccc(F)cc3)c(Cc3cccc(F)c3)n2c1 | 38.9 | - | - | - | . | .
Cc1cc(OCC(=O)N2CCC(C(=O)O)CC2)c2c(C)cc(=O)oc2c1 | - | - | - | - | + | -
CCNC(=O)COc1cccc(C(=O)NCc2ccccc2)c1 | - | - | - | - | - | -
C/C(CC1(O)C(=O)Nc2ccccc21)=N\O (stereo not given) | - | - | - | - | + | -
Cc1ccccc1C(=O)NNc1ccc(-c2csnn2)cc1 | - | - | - | - | - | 30.3
COc1cc(C2Nc3ccc4ncccc4c3C3=C2C(=O)CC(C)(C)C3)cc(OC)c1O (stereo not given) | - | - | - | - | - | -
Cc1cc(C)nc(/N=c2/ssnc2Cl)c1 | - | - | - | - | - | 29
Cc1cc(C)cc(Nc2nc(-c3ccc(S(=O)(=O)N4CCCC4)cc3)cs2)c1 | - | - | - | - | + | -
COc1ccc(N=Cc2c(O)[nH]c3ccccc23)cc1 | - | - | - | - | - | -
O=c1oc2c(O)c(O)cc3c(=O)oc4c(O)c(O)cc1c4c23 | . | . | . | . | . | 29.5
